In PubChem BioAssay AID1159580 (chemical genetic matrix, 2015):
The campaign covered roughly 5,500 compounds. About 2,000 (36%) were called active. Not shown: some 18% with an inconclusive outcome. Cut-off read from the data, not from the text of the source: active = normalized growth mostly below about 0.91 (no sharp cut-off); inconclusive = no clear call, values can overlap the other calls; inactive = mostly above about 0.92. This is one part of the list.

Assay: chemical genetic growth profiling, strain panel (AID 1159580);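 note: tested at 20 µM; growth read once vehicle control cultures reached saturation at 30 °C; 1 = growth at the plate median or of vehicle wells; lower values mean less growth of the strain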
Conditions: growth OD

Measured: normalized growth

CC(C)(Sc1cc(C(C)(C)C)c(O)c(C(C)(C)C)c1)Sc1cc(C(C)(C)C)c(O)c(C(C)(C)C)c1
inactive: S. cerevisiae deletion strains, locus YJR075W, strain HOC1, hits give low values 1.01 | S. cerevisiae deletion strains, locus YKL068W, hits give low values 1.01 | S. cerevisiae deletion strains, locus YKL085W, strain MDH1 (second series), hits give low values 1.05 | S. cerevisiae deletion strains, locus YKL085W, strain MDH1, hits give low values 1.05 | S. cerevisiae deletion strains, locus YKL160W, strain elf1, hits give low values 0.99 | S. cerevisiae deletion strains, locus YKL190W, strain CNB1, hits give low values 1.01 | S. cerevisiae deletion strains, locus YKR001C, strain vps1, hits give low values 1.02 | S. cerevisiae deletion strains, locus YKR026C, strain gcn3, hits give low values 0.987 | S. cerevisiae deletion strains, locus YKR091W, strain srl3, hits give low values 1.02 | S. cerevisiae deletion strains, locus YLL001W, strain dnm1, hits give low values 0.996 | S. cerevisiae deletion strains, locus YLL026W, hits give low values 1 | S. cerevisiae deletion strains, locus YLL041C, strain sdh2, hits give low values 1.01 | S. cerevisiae deletion strains, locus YLR027C, strain aat2, hits give low values 0.994 | S. cerevisiae deletion strains, locus YLR039C, strain RIC1, hits give low values 1.02 | S. cerevisiae deletion strains, locus YLR058C, strain SHM2, hits give low values 1.01 | S. cerevisiae deletion strains, locus YLR102C, strain apc9, hits give low values 1.03 | S. cerevisiae deletion strains, locus YLR113W, strain HOG1, hits give low values 1.01 | S. cerevisiae deletion strains, locus YLR221C, strain rsa3, hits give low values 1.01 | S. cerevisiae deletion strains, locus YLR258W, strain gsy2, hits give low values 1.01 | S. cerevisiae deletion strains, locus YLR262C, strain YPT6 (second series), hits give low values 1 | S. cerevisiae deletion strains, locus YLR262C, strain YPT6, hits give low values 1.01 | S. cerevisiae deletion strains, locus YLR268W, strain sec22, hits give low values 1.09 | S. cerevisiae deletion strains, locus YLR320W, strain mms22, hits give low values 1 | S. cerevisiae deletion strains, locus YLR330W, strain CHS5, hits give low values 1.01 | S. cerevisiae deletion strains, locus YLR342W, strain FKS1 (second series), hits give low values 0.992 | S. cerevisiae deletion strains, locus YLR342W, strain FKS1, hits give low values 1 | S. cerevisiae deletion strains, locus YLR357W, strain rsc2, hits give low values 0.997 | S. cerevisiae deletion strains, locus YLR370C, strain arc18, hits give low values 1.01 | S. cerevisiae deletion strains, locus YLR371W, strain rom2, hits give low values 1.01 | S. cerevisiae deletion strains, locus YLR384C, strain iki3, hits give low values 0.99 | S. cerevisiae deletion strains, locus YLR418C, strain cdc73, hits give low values 1.07 | S. cerevisiae deletion strains, locus YML016C, strain PPZ1, hits give low values 0.999 | S. cerevisiae deletion strains, locus YML032C, strain rad52, hits give low values 1.03 | S. cerevisiae deletion strains, locus YML120C, strain ndi1, hits give low values 1 | S. cerevisiae deletion strains, locus YML124C, strain tub3, hits give low values 1.02 | S. cerevisiae deletion strains, locus YMR058W, strain fet3, hits give low values 1.02 | S. cerevisiae deletion strains, locus YMR078C, strain ctf18, hits give low values 1.03 | S. cerevisiae deletion strains, locus YMR125W, strain sto1, hits give low values 1 | S. cerevisiae deletion strains, locus YMR129W, hits give low values 1.01 | S. cerevisiae deletion strains, locus YMR205C, strain PFK2, hits give low values 1.01 | S. cerevisiae deletion strains, locus YMR223W, strain ubp8, hits give low values 1.02 | S. cerevisiae deletion strains, locus YMR231W, strain pep5, hits give low values 1 | S. cerevisiae deletion strains, locus YMR263W, strain SAP30, hits give low values 1.03 | S. cerevisiae deletion strains, locus YMR307W, strain GAS1, hits give low values 1.01 | S. cerevisiae deletion strains, locus YNL067W, strain RPL9B, hits give low values 1.03 | S. cerevisiae deletion strains, locus YNL071W, strain lat1, hits give low values 1.02 | S. cerevisiae deletion strains, locus YNL128W, strain TEP1, hits give low values 1.03 | S. cerevisiae deletion strains, locus YNL153C, strain GIM3, hits give low values 1.03 | S. cerevisiae deletion strains, locus YNL183C, strain NPR1, hits give low values 0.899 | S. cerevisiae deletion strains, locus YNL209W, strain ssb2, hits give low values 0.989 | S. cerevisiae deletion strains, locus YNL233W, strain BNI4, hits give low values 1.02 | S. cerevisiae deletion strains, locus YNL248C, strain rpa49, hits give low values 1.06 | S. cerevisiae deletion strains, locus YNL250W, strain rad50, hits give low values 1.02 | S. cerevisiae deletion strains, locus YNL271C, strain bni1, hits give low values 1.03 | S. cerevisiae deletion strains, locus YNL298W, strain CLA4, hits give low values 1.02 | S. cerevisiae deletion strains, locus YNL307C, strain MCK1, hits give low values 1.03 | S. cerevisiae deletion strains, locus YNL322C, strain KRE1 (second series), hits give low values 1.01 | S. cerevisiae deletion strains, locus YNL322C, strain KRE1, hits give low values 1.01 | S. cerevisiae deletion strains, locus YNR049C, strain mso1, hits give low values 1 | S. cerevisiae deletion strains, locus YNR052C, strain pop2, hits give low values 1.02 | S. cerevisiae deletion strains, locus YOL006C, strain TOP1, hits give low values 1.11 | S. cerevisiae deletion strains, locus YOL012C, strain htz1 1.15 | S. cerevisiae deletion strains, locus YOL147C, strain pex11, hits give low values 1.02 | S. cerevisiae deletion strains, locus YOR001W, strain rrp6, hits give low values 1.02 | S. cerevisiae deletion strains, locus YOR061W, strain CKA2, hits give low values 1.01 | S. cerevisiae deletion strains, locus YOR069W, strain VPS5, hits give low values 0.987 | S. cerevisiae deletion strains, locus YOR070C, strain gyp1, hits give low values 1 | S. cerevisiae deletion strains, locus YOR080W, strain dia2, hits give low values 0.996 | S. cerevisiae deletion strains, locus YOR083W, strain WHI5, hits give low values 0.998 | S. cerevisiae deletion strains, locus YOR106W, strain vam3, hits give low values 0.98 | S. cerevisiae deletion strains, locus YOR136W, strain idh2, hits give low values 1.03 | S. cerevisiae deletion strains, locus YOR144C, strain elg1, hits give low values 1.01 | S. cerevisiae deletion strains, locus YOR184W, strain ser1, hits give low values 1.03 | S. cerevisiae deletion strains, locus YOR231W, strain MKK1, hits give low values 0.996 | S. cerevisiae deletion strains, locus YOR265W, strain rbl2, hits give low values 0.997 | S. cerevisiae deletion strains, locus YOR270C, strain vph1, hits give low values 1.05 | S. cerevisiae deletion strains, locus YOR290C, strain snf2, hits give low values 1.01 | S. cerevisiae deletion strains, locus YOR316C, strain cot1, hits give low values 1.03 | S. cerevisiae deletion strains, locus YPL051W, strain arl3, hits give low values 0.988 | S. cerevisiae deletion strains, locus YPL055C, strain LGE1, hits give low values 1.03 | S. cerevisiae deletion strains, locus YPL078C, strain atp4, hits give low values 1.01 | S. cerevisiae deletion strains, locus YPL106C, strain sse1, hits give low values 1.01 | S. cerevisiae deletion strains, locus YPL240C, strain hsp82, hits give low values 1.03 | S. cerevisiae deletion strains, locus YPL241C, strain CIN2, hits give low values 1.01 | S. cerevisiae deletion strains, locus YPL256C, strain CLN2, hits give low values 1.03 | S. cerevisiae deletion strains, locus YPR119W, strain clb2, hits give low values 1.01 | S. cerevisiae deletion strains, locus YPR141C, strain kar3, hits give low values 1.02 | S. cerevisiae deletion strains, locus YPR163C, strain tif3, hits give low values 1.02 | S. cerevisiae deletion strains, locus YPR167C, strain met16, hits give low values 1.02 | S. cerevisiae deletion strains, strain wtn01, hits give low values 1.02 | S. cerevisiae strains, strain wild type, hits give low values 1.02
